Results reported in PubChem BioAssay AID686978 (National Center for Advancing Translational Sciences (NCATS), 2013).
About 64,000 (15%) of roughly 420,000 compounds were called active. Not shown: some 27% with an inconclusive outcome. Calls follow the shape of the dose curve; as a rule, active = well fitted inhibition curve with a large enough effect; inconclusive = small, poorly fitted or top-dose-only effect; inactive = flat fitted curve, though single readings scatter. Only a sample is shown. Entries that show only a call come without a potency.

experiment: qHTS for Inhibitors of human tyrosyl-DNA phosphodiesterase 1 (TDP1): qHTS in cells in absence of CPT; conditions: DT40 Tdp1-/- hTDP1 cells, no CPT, ATP luminescence, 48 h; activity change, negative = growth inhibition: at 46.2 µM (top of the series); also: nearly all actives have a fitted effect of over 55% in size
Procedure, shortened: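 No-CPT arm: Tdp1-/-;hTDP1 DT40 cells (400/well) plus compounds, incubated ≥48 hr at 37 °C. Readout CellTiter-Glo luminescence.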
Potency is read from the fitted curve at half-maximal effect.

Row | SMILES | Potency
1 | Cn1nccc1C(=O)NCC1CCC2(CCN(Cc3c(O)ccc4ccccc34)CC2)O1 (centres undefined) | inactive
2 | CCOc1ccc(CCN2C(=O)C(=O)N([C@@H](CC(C)C)CN3CCC[C@H]3CN3C(=O)C(=O)NC[C@@H]3Cc3ccccc3)C[C@@H]2CC(C)C)cc1 | inactive
3 | Cc1ccc(N2CC(C(=O)Nc3cc(Cl)ccc3-n3cncn3)CC2=O)cc1 (centres undefined) | inactive
4 | Cc1ccc(-c2nc(-c3cccnc3)sc2CC(=O)Nc2ccc(C)c(Cl)c2)cc1 | 23.1 µM (active)
5 | CCN1CCN(c2nc(Nc3cc(OC)ccc3OC)nc(Nc3cc(OC)ccc3OC)n2)CC1 | 23.1 µM (active)
6 | COc1ccc(-c2nnc(NC(=O)CS(=O)(=O)c3ccc(Cl)cc3)o2)c(OC)c1 | inactive
7 | CC(=O)c1cccc(-n2nnnc2SCC(=O)NNC(=O)C2CCCCC2)c1 | inactive
8 | O=C(CCN1C(=O)C2C3C=CC(C3)C2C1=O)Nc1ccccc1F (centres undefined) | inactive
9 | CC(=O)c1ccc(NC(=O)c2cc(-c3cccs3)on2)cc1 | inactive
10 | O=S1(=O)CCOC[C@H](Cc2ccccc2)N1Cc1ccccc1Br | inactive
11 | CCCc1c(C)nc2c(Br)cccc2c1Cl | inactive
12 | Nc1nc(NCC(=O)O)nc(N2CCCCCC2)c1[N+](=O)[O-] | inactive
13 | CCN(C(=O)CSc1nnc2ccccn12)C1CCS(=O)(=O)C1 (centres undefined) | inactive
14 | CN(C(=O)COc1ccccc1)c1nnc(-c2ccncc2)s1 | inactive
15 | COc1cc(-c2nc(S(=O)(=O)c3ccc(Cl)cc3)c(N(C)C)o2)cc(OC)c1OC | inactive
16 | CCCC(=O)N1c2ccccc2NC2=C(C(=O)CCC2)C1c1ccc(F)cc1 (centres undefined) | inactive
17 | Cc1ccccc1NC(=O)c1cc(S(=O)(=O)N2CCOCC2)cs1 | inactive
18 | Cc1nn(CC(=O)N2CCN(c3cccc(C(F)(F)F)c3)CC2)c(=O)c2cc3sccc3n12 | inactive
19 | COc1ccccc1C(=O)NC(CCSC)C(=O)N1CCN(C(C)=O)CC1 (centres undefined) | inactive
20 | Cc1cccc(NC(=O)C2CCCN(C(=O)Nc3ccc(F)cc3)C2)c1C (centres undefined) | inactive
21 | COc1cccc(-c2nc(S(=O)(=O)c3ccc(C)cc3)c(NCc3ccccc3)o2)c1 | 18.4 µM (active)
22 | Cn1c(CCN2CCCCCC2)nc2cc(NC(=O)Nc3ccccc3)ccc21 | 23.1 µM (active)
23 | CCc1nc2ccc(C(=O)Nc3ccc(OC)c(OC)c3)cn2c1N(C)C(=O)c1cccc(OC)c1 | inactive
24 | NC(N)=N/N=C/c1ccc(Cl)c([N+](=O)[O-])c1 | 10.3 µM (active)
25 | Cc1cccc(-n2nc3c(c2NC(=O)c2ccc(Br)o2)CSC3)c1C | inactive
26 | O=C(c1cccc(S(=O)(=O)Nc2ccccc2Cl)c1)N1CCN(C(=O)c2ccco2)CC1 | inactive

Row | SMILES | Potency
27 | O=C(Nc1cccc([N+](=O)[O-])c1)Nc1ccc(Cl)cn1 | inactive
28 | Cc1cc(=O)oc2c1ccc1ccccc12 | inactive
29 | COCCCNC(=O)c1c(F)c(F)c(F)c(F)c1F | inactive
30 | CCCCN(C)c1ccc([N+](=O)[O-])cc1 | inactive
31 | CC(=O)OCC(COC(C)=O)OC(C)=O | inactive
32 | N#CC(C(N)=O)=C1CCC2(CC1)OCCCCO2 | inactive
33 | NC(=O)C1CCN(C(=O)c2ccc3c(=O)n(Cc4cccc(Br)c4)c(=S)[nH]c3c2)CC1 | inactive
34 | COc1ccc(NC(=O)CCC(=O)Nc2nnc(C3CCCCC3)s2)cc1 | inactive
35 | O=C(O)c1cnn2c(C(F)(F)F)cc(-c3ccccc3)nc12 | inactive
36 | Cc1nc(N2CCOCC2)sc1C(=O)NN | inactive
37 | COc1ccc(CC(NC(C)=O)C(=O)NC2CCN(C(=O)c3ccc(OC)c(OC)c3)CC2)cc1OC (centres undefined) | inactive
38 | O=C(COC(=O)c1ccc(S(=O)(=O)N2CCCCCC2)cc1)Nc1ccccc1C(F)(F)F | inactive
39 | O=C(NC(=S)Nc1ccc(Br)cc1F)C1CCCCC1 | inactive
40 | Cc1cc(Br)ccc1NC(=O)C1CCCO1 (centres undefined) | inactive
41 | O=C(CCc1cn(Cc2ccc(F)cc2)c2ccccc12)NC1CCCCC1 | inactive
42 | CCCc1cc(=O)oc2c(C)c(OCC(=O)N3CCC(C(=O)O)CC3)ccc12 | inactive
43 | Fc1cccc(Cc2c(-c3cccc(Cl)c3)nc3ccc(Br)cn23)c1 | 14.6 µM (active)
44 | COc1ccc(CCNC(=O)c2cc3cccc4c3n2CC(C)S4)c(OC)c1OC (centres undefined) | 11.6 µM (active)
45 | COc1ccc(CCNC(=O)COC(=O)c2cc(=O)c3ccccc3o2)cc1 | inactive
46 | CCN(CC)CCN(C(=O)c1ccc(S(=O)(=O)N2CCOCC2)cc1)c1nc2cc3c(cc2s1)OCCO3 | inactive
47 | COc1ccc(-c2cnc(SCCNC(=O)c3ccc4c(c3)OCO4)[nH]2)cc1 | inactive
48 | CCOCCCNC(=O)C(NC(=O)c1ccccc1O)c1ccccc1 (centres undefined) | inactive
49 | O=C(NCC(=O)N1CCN(c2ncc(C(F)(F)F)cc2Cl)CC1)c1ccc(Br)o1 | 18.4 µM (active)
50 | N#C/C(=C(/O)COC(=O)COc1ccc(Cl)cc1)c1nc2ccccc2[nH]1 | 4.61 µM (active)
51 | CCCCn1nnnc1NCc1cc(OC)c(OC)c(OC)c1 | inactive
52 | CC(=O)c1c(C)[nH]c(C(=O)CN2C(=O)NC(C)(C)C2=O)c1C | inactive

Row | SMILES | Potency
53 | CCN(CC(=O)Nc1ccc2c(c1)OCO2)S(=O)(=O)c1ccccc1 | inactive
54 | CNc1nccc(-c2ccc(Cl)cc2)c1C#N | inactive
55 | COc1cccc(CNC(=O)c2ccc3c(Cl)c4c(nc3c2)CCCC4)c1 | 23.1 µM (active)
56 | O=C(O)CC/C(=C\c1cc2c(cc1Br)OCO2)c1nc2ccccc2s1 | inactive
57 | CC(C)NC(=O)CSc1nnc(COc2ccccc2Cl)o1 | inactive
58 | CCOCCCNCc1cc(Br)ccc1OCC | inactive
59 | Cc1ccc(-c2csc3nnc(SCC(=O)NCc4ccco4)n23)cc1 | inactive
60 | CNc1nnc(-c2ccco2)s1 | inactive
61 | NC(=O)C1CCN(CC(O)CSc2ccc(F)cc2)CC1 (centres undefined) | inactive
62 | COc1cccc(N=c2oc3c(C)ncc(CO)c3cc2C(N)=O)c1 | inactive
63 | C=CCc1cccc2cc(C(=O)NC3CCCC3)c(=O)oc12 | inactive
64 | C#CCOc1ccc(C2CC(=O)Nc3c2c(C)nn3-c2nc(C)cc(C)n2)cc1 (centres undefined) | 20.6 µM (active)
65 | COc1ccc(S(=O)(=O)N2CCOCC2)cc1NC(=O)CC1CC2CCC1C2 (centres undefined) | inactive
66 | N#CCCn1c(=O)c(-c2cc(F)cc(F)c2)nc2cnc(Oc3ccccc3)nc21 | inactive
67 | O=c1ccc(-c2ccc(S(=O)(=O)Nc3ccccc3)o2)n[nH]1 | inactive
68 | COc1ccc(N2CCN(C(=O)c3ccc(N4CCCCS4(=O)=O)cc3)CC2)cc1 | inactive
69 | CCCn1c(C(O)c2cc(OC)ccc2OC)nc2ccccc21 (centres undefined) | inactive
70 | Cc1ccc2[nH]c(=O)c(COC(=O)c3ccccn3)cc2c1 | inactive
71 | O=C1CCCN1C(=O)COc1ccc([N+](=O)[O-])cc1 | inactive
72 | CCN(C[C@H]1N[C@@](CC)(C(=O)OC)[C@H]2C(=O)N(C)C(=O)[C@@H]12)C(=O)Nc1ccc(F)cc1 | inactive
73 | Cc1nc(N=C(N)N)nc2c(C)cccc12 | 20.6 µM (active)
74 | Cc1nn(-c2ncccn2)c2c1C(=O)CC(C)(C)C2Br (centres undefined) | 20.6 µM (active)
75 | CCc1ccc2c(c1)C1(NN=C(c3ccccc3)S1)C(=O)N2 (centres undefined) | 2.31 µM (active)
76 | CCn1ccnc1CNC(=O)CC1C(=O)NCCN1CCCc1ccccc1 (centres undefined) | inactive
77 | CO[C@H]1[C@H](NC(=O)C(C)C)c2ccccc2C12CCN(Cc1cnc(N(C)C)s1)CC2 | inactive
78 | CC1C(=O)N(Cc2cn(CC3CCCCC3)nn2)CCS(=O)(=O)N1Cc1ccc(-c2cccc(N(C)C)c2)cc1 (centres undefined) | 7.31 µM (active)

Row | SMILES | Potency
79 | CC(Oc1ccc(Cl)cc1)C(=O)Nc1ncccn1 (centres undefined) | inactive
80 | Cc1ccc(-n2nc3c(c2NC(=O)c2ccc4c(c2)OCO4)CSC3)c(C)c1 | inactive
81 | CCOc1ccc(CN(Cc2ccco2)C(c2cccs2)c2nnnn2C(C)(C)C)cc1 (centres undefined) | 16.4 µM (active)
82 | C=CCOc1ccc(/C=C/C(=O)OCC(=O)NC2CCCCCC2)cc1 | inactive
83 | COC(C[C@@H]1O[C@@H]1C(=O)[C@@H](C)OCc1ccccc1)OC | inactive
84 | CCOc1ccc(/C=C/C(=O)OCC(=O)c2ccccc2OC)cc1OC | 20.6 µM (active)
85 | CC(C)(C)NC(=O)CSc1nnc(NC(=O)CCc2ccccc2)s1 | inactive
86 | O=C(NCC(=O)N1CCC2(CC1)NCCc1[nH]cnc12)c1ccc(Br)cc1 | inactive
87 | Cc1csc2ncc(C(=O)N(Cc3ccccc3)c3ccccn3)c(=O)n12 | inactive
88 | Nc1ccc(Oc2ccc(Cl)cc2)cc1 | inactive
89 | Nc1nnc(C2CCCC2)s1 | inactive
90 | Cc1ccc(N2C(=O)C3C(c4ccccc4)(C2=O)C3(c2ccccc2)c2ccccc2)cc1 (centres undefined) | 13 µM (active)
91 | CCOC(=O)c1c(NC(=O)/C(C#N)=C/c2ccccc2)sc2c1CCC2 | inactive
92 | CCc1cc(=O)oc2c(C)c(OCC(=O)N3CC[C@@]4(O)CCCC[C@H]4C3)ccc12 | inactive
93 | COc1ccc(OC)c2[nH]c(=O)c(CCNC(=O)C(=O)c3c[nH]c4ccccc34)cc12 | 7.31 µM (active)
94 | Cc1ccc(NC(=O)CC(=O)Nc2ccc(C)cc2)cc1 | inactive
95 | Cc1ccccc1C(=O)Nc1ccccc1NC(=O)c1ccccc1C | inactive
96 | O=C(CNC(=O)Cc1ccccc1)N=Nc1c(O)[nH]c2ccc(Br)cc12 | inactive
97 | CC1(C(=O)Nc2ccccc2Br)CCN1C(=O)CC1CC1 (centres undefined) | inactive
98 | O=C(Nc1cccc(S(=O)(=O)N2CCCCC2)c1)c1cncc(Br)c1 | 18.4 µM (active)
99 | O=C(NCc1cccc(C(F)(F)F)c1)c1cccc(S(=O)(=O)N2CCN(Cc3ccccc3)CC2)c1 | 18.4 µM (active)
100 | CCOC(=O)N1CCN(CC(=O)Nc2ccc(F)cc2)CC1 | inactive
101 | O=C(Nc1ccc(Cl)cc1)c1ccsn1 | inactive
102 | CCOc1cc(CO)ccc1OCC(=O)N1CCCCC1 | inactive
103 | O=C1CCC(=O)N(c2ccccc2)N1 | inactive
104 | O=C(CNC(=O)c1ccccc1)NCC(=O)OCc1ccc(Cl)cc1 | inactive
